In PubChem BioAssay AID686978 (National Center for Advancing Translational Sciences (NCATS), 2013) one finds Potency data, which are given here for 103 compounds.

In all, about 420,000 compounds went through this assay and about 64,000 (15%) were called active. Roughly 27% stayed inconclusive and do not appear here. Calls come from the whole dose curve; as a rule, active = well fitted inhibition curve with a large enough effect; inconclusive = small, poorly fitted or top-dose-only effect; inactive = flat fitted curve, though single readings scatter. Only a sample is shown. Entries that show only a call come without a potency.
Potency is the fitted concentration of half-maximal effect.

This assay can be described thus: qHTS for Inhibitors of human tyrosyl-DNA phosphodiesterase 1 (TDP1): qHTS in cells in absence of CPT. Note: nearly all actives have a fitted effect of over 55% in size. The following applies: DT40 Tdp1-/- hTDP1 cells, no CPT, ATP luminescence, 48 h; activity change, negative = growth inhibition: at 46.2 µM (top of the series). In short, it runs like this:
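Readout: luminescence from CellTiter-Glo after 30 min in the dark at RT. Cells: DT40 Tdp1-/- with stable hTDP1, 400/well. Exposure: compounds alone, ≥48 hr, 37 °C.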
For the compound `CCOc1cc(NC(=O)Nc2ccccc2)c(OCC)cc1NC(=O)CC`, the Potency entry is “inactive”.

`O=C(COc1ccc(S(=O)(=O)N2CCCCC2)cc1)NCc1ccccn1`: the Potency entry is “inactive”.

In the case of `CCOc1ccc(C(C(=O)NCCOC)N(CCOC)C(=O)CCC(=O)Nc2ccccn2)cc1` (stereo not drawn), the Potency entry is “inactive”.

Consider `O=C1CCN(C(=O)Nc2ccccc2)N1`, for which the Potency entry was “inactive”.

`O=C(COc1ncnc2ccccc12)NC(=O)NCc1ccccc1`: the Potency result is “inactive”.

With `CCOC(=O)c1sc(NC(=O)CSc2n[nH]c(CC)n2)nc1C`, the Potency entry is “inactive”.

Consider `COc1ccc(NC(=O)N(C)C[C@@H]2OCc3cn(nn3)CCCC(=O)N([C@H](C)CO)C[C@H]2C)c(OC)c1`, for which the Potency result was “inactive”.

Regarding `Cc1ccccc1CCN(CC(=O)NC1CCCCC1)C(=O)c1csnn1`, the Potency result was “inactive”.

With `O=C(CCc1ccccc1)NCc1cccnc1`, the Potency result was “inactive”.

`COc1cc(F)c(C2=CC(=O)CC(C)(C)C2)cc1F`: the Potency result was “inactive”.

`Cc1nn(C)cc1N1C(=O)c2cccc3c(N)ccc(c23)C1=O`: the Potency entry was “inactive”.

Turning to `Cc1ccccc1NC(=O)C(C)c1ccc(-c2ccccc2)c(F)c1` (stereo not drawn), the Potency was 16.4 µM (active).

As to `COc1cc(OC)c(NC(=O)c2c3c(nn2C)-c2ccccc2SC3)cc1Cl`, the Potency is 16.4 µM (active).

`O=S(=O)(c1ccccc1)c1nc(-c2ccccc2F)oc1NCc1cccnc1`: the Potency result is “inactive”.

As for `Cc1ccc(C)c(NC(=O)CSc2nnc(Cc3cccn3C)n2-c2ccc(F)cc2)c1`, the Potency result was “inactive”.

In the case of `C[C@H]1CN([C@@H](C)CO)C(=O)c2cc(-c3ccccc3F)cnc2O[C@H]1CN(C)C(=O)C1CCOCC1`, the Potency entry was “inactive”.

Turning to `CCn1c(O)c(N=NC(=O)c2cccc(S(=O)(=O)N3CCCCC3)c2)c2ccccc21`, the Potency is 23.1 µM (active).

Take `Cc1cc(C)n2nc(C(=O)Nc3cccc(S(=O)(=O)N4CCOCC4)c3)nc2n1`: the Potency entry was “inactive”.

Regarding `CCc1nnc(NC(=O)c2cc(S(=O)(=O)N3CCCCC3)ccc2C)s1`, the Potency result is “inactive”.

`COc1cc([N+](=O)[O-])ccc1NC(=S)N1CCN(c2ccccn2)CC1`: the Potency result was “inactive”.

`O=C(NCCS(=O)(=O)c1ccc(Br)cc1)c1ccccc1Cl`: the Potency result is “inactive”.

`Cc1cc(-c2ccc(/C=N/n3cnnc3)o2)c([N+](=O)[O-])cc1C`: the Potency entry was “inactive”.

Regarding `CN1CCC(=NNC(=O)c2ccc(N(Cc3ccc(Cl)cc3)S(C)(=O)=O)cc2)CC1`, the Potency result was “inactive”.

For `COc1ccccc1NS(=O)(=O)c1ccc(C)c(C(=O)NNC(=O)c2csc(N3CCOCC3)n2)c1`, the Potency entry was “inactive”.

Regarding `Cc1cc(=O)n2nc(N3CCC(C(=O)Nc4c(F)c(F)c(F)c(F)c4F)CC3)sc2n1`, the Potency result was “inactive”.

As for `COc1c(Cl)cc(C(=O)Nc2ccc(Cl)cn2)cc1Cl`, the Potency entry is “inactive”.

As to `Cc1ccc(Nc2nc(CSc3nnc(-c4ccncc4)n3-c3ccccc3C)cs2)cc1`, the Potency was 11.6 µM (active).

`CC(CC(=O)C1C(C)C=CCC1(C)C)NNC(N)=O` (stereo not drawn): the Potency result was “inactive”.

On to `COc1cc(C)nc(N2CCCC(C(=O)NCC(C)C)C2)n1` (stereo not drawn), for which the Potency entry was “inactive”.

As for `CCC(C)n1[nH]c(=O)cc1N` (stereo not drawn), the Potency result was “inactive”.

Consider `O=C(O)c1ccc2c(=O)n3c(nc2c1)/C(=C/c1ccc(Cl)c([N+](=O)[O-])c1)CC3`, for which the Potency entry is “inactive”.

On to `COc1ccccc1-c1c(C#N)c(N)nc2c1CCC2`, for which the Potency entry is “inactive”.

For the compound `CCOc1ccc(/C=C(/NC(=O)c2ccccc2)C(=O)NCCC(=O)O)cc1`, the Potency entry is “inactive”.

`CC(=O)O[C@H]1CC[C@@]2(C)C(=CC[C@@H]3[C@@H]2CC[C@]2(C)C(c4cccnc4)=CC[C@@H]32)C1`: the Potency entry is “inactive”.

`CC1COC2C(O1)N(S(C)(=O)=O)CCN2S(C)(=O)=O` (stereo not drawn): the Potency result is “inactive”.

For `Cc1ccc(C(=O)Oc2ccc(C(=S)N3CCOCC3)cc2)cc1`, the Potency entry is “inactive”.

With `COc1ccc(/C=C(/NC(=O)c2ccccc2)C(=O)Nc2cccc(C(=O)O)c2)cc1`, the Potency entry was “inactive”.

Consider `CCSc1nc2sc3c(c2c(=O)[nH]1)CC(C)(C)OC3`, for which the Potency entry was “inactive”.

Consider `COc1ccc(-c2cc(C(=O)N(C)Cc3ccccc3)c3ccccc3n2)cc1`, for which the Potency is 14.6 µM (active).

In the case of `Oc1ccc(Br)cc1C1C=C(c2ccc3c(c2)OCO3)NC(c2ccc(Cl)cc2)N1` (stereo not drawn), the Potency was 5.01 µM (active).

Regarding `CCOC1=C2CN(S(=O)(=O)c3ccc(C)cc3)[C@H](c3cccs3)C[C@H]2[C@H]2C(=O)N(c3ccccc3)C(=O)[C@H]2C1`, the Potency result was “inactive”.

For the compound `CCN1CCCC1Cn1cnc2c([nH]c3cc(OC)ccc32)c1=O` (stereo not drawn), the Potency entry is “inactive”.

On to `COc1ccccc1OCCNCC(O)COc1cccc2[nH]c3ccccc3c12` (stereo not drawn), for which the Potency is 16.4 µM (active).

Regarding `Nc1nc(N)c(N=O)c(N)n1`, the Potency entry was “inactive”.

Regarding `Cc1ccc(NC(=O)CSc2nnc3[nH]c(=O)cc(C)n23)cc1Cl`, the Potency entry is “inactive”.

With `O=C1CC2(CCCCC2)Oc2ccc(OCC(=O)N3CCOCC3)cc21`, the Potency entry was “inactive”.

Turning to `CCN(CC)S(=O)(=O)c1ccc(N2CCCC2)c(NC(=O)c2ccc([N+](=O)[O-])o2)c1`, the Potency is 23.1 µM (active).

As to `Cc1cnc(CN(C)C(=O)C2CCC(=O)N(CCc3cccc(F)c3)C2)[nH]1` (stereo not drawn), the Potency entry is “inactive”.

For `O=[N+]([O-])c1ccc(C=NN=Cc2ccc([N+](=O)[O-])cc2)cc1`, the Potency entry is “inactive”.

With `Cc1ccccc1CN1CCC(CNC(=O)c2cc3ccc4cccnc4c3[nH]2)CC1`, the Potency is 23.1 µM (active).

`CCOc1ccc(/C=N/NC(=O)CSc2ccccn2)cc1O`: the Potency entry was “inactive”.

On to `O=C(CNC(=O)N1CC(=O)Nc2ccccc21)Nc1ccc(Br)cc1F`, for which the Potency entry was “inactive”.

On to `Cc1sc2nc(CSCC(=O)Nc3c(Cl)cccc3Cl)[nH]c(=O)c2c1C`, for which the Potency is 9.2 µM (active).

For the compound `CSc1ncccc1C(=O)OCC(=O)N1CCOCC1`, the Potency entry is “inactive”.

As to `Cn1sc(NC(=O)c2ccccc2)nc1=O`, the Potency result was “inactive”.

With `O=C(Cn1ccc(=O)[nH]c1=O)Nc1ccc(C(=O)O)c(O)c1`, the Potency result was “inactive”.

As for `O=C(NCc1ccco1)C(=O)c1cn(CC(=O)N2CCCCCC2)c2ccccc12`, the Potency result was “inactive”.

As to `COc1ccc(Cn2nnc3c(=O)[nH]c(C4CCN(C(=O)c5ccccc5Cl)CC4)nc32)cc1`, the Potency entry was “inactive”.

For `Cn1c(=O)cc(OCC(=O)N2CCN(c3ccccc3)CC2)c2ccccc21`, the Potency entry was “inactive”.

`CCCNC(=O)c1cc2c(c(-c3cccc(-c4ccc(C#N)cc4)c3)n1)[C@@H](CCO)N(C(=O)CC)C2`: the Potency is 18.4 µM (active).

In the case of `COc1cccc(CCNC(=O)COc2cccc3c2OC(C)(C)C3)c1`, the Potency entry is “inactive”.

Turning to `CCOC(=O)C1=C(C)NC(=O)N(C(C)=O)C1c1ccc(Cl)cc1` (stereo not drawn), the Potency result is “inactive”.

In the case of `CCCSc1nc2sc3c(c2c(=O)n1-c1ccc(OC)cc1)CCN(C)C3`, the Potency is 14.6 µM (active).

Regarding `Cc1cc(N2C(=O)C(=O)/C(=C(/O)c3ccccc3)C2c2cccc(Br)c2)no1` (stereo not drawn), the Potency result is “inactive”.

For `CC(=O)OCCOCn1cnn2c(=O)c(Br)c(C)nc12`, the Potency entry is “inactive”.

As for `O=C(CCSc1ccccc1)N1CCN(c2ccccc2F)CC1`, the Potency result is “inactive”.

Regarding `CCN1CCN(C(=O)N[C@@H](C(=O)N[C@@H]2C(=O)N3C(C(=O)O)=C(CSc4nnnn4C)CS[C@H]23)c2ccc(O)cc2)C(=O)C1=O`, the Potency entry is “inactive”.

Turning to `CCCCn1c(SCc2ncc(-c3ccccc3)o2)nc2cc(S(N)(=O)=O)ccc21`, the Potency is 9.2 µM (active).

Regarding `CC1CCCCC1NC(=O)CN1CCC(O)(c2ccc3c(c2)OCO3)CC1` (stereo not drawn), the Potency result is “inactive”.

As to `CCOC(=O)c1ccc[n+](CC(=O)Nc2ccccc2OC(F)F)c1`, the Potency result is “inactive”.

Turning to `Cc1ccc(S(=O)(=O)NC2CCCCCC2)cc1C(N)=O`, the Potency result is “inactive”.

On to `Cc1c(C(=O)Nc2ccccc2Cl)oc2ccc(S(=O)(=O)N3CCC4(CC3)OCCO4)cc12`, for which the Potency entry is “inactive”.

`Cc1c(S(=O)(=O)NC(C)c2ccccc2)c(=O)n(C)c(=O)n1C` (stereo not drawn): the Potency result is “inactive”.

In the case of `CCCn1nnc(NC(=O)COc2ccc(CC)cc2)n1`, the Potency result was “inactive”.

As for `Cc1cccc(-c2ncc(CN3CCC(CO)(CCCc4ccccc4)CC3)cn2)c1`, the Potency is 23.1 µM (active).

In the case of `CCCc1cc(=O)oc2c(C)c(OC(C)C(=O)NCC(O)c3ccccc3)ccc12` (stereo not drawn), the Potency entry is “inactive”.

For the compound `CCN(CC)CCCNC(=O)CCc1ccccc1`, the Potency entry was “inactive”.

As to `CC(C(=O)NC1CCCC1)N(c1ccc(Oc2ccccc2)cc1)S(C)(=O)=O` (stereo not drawn), the Potency result was “inactive”.

`CCOC(=O)/C=c1\s/c(=C\c2ccc(C#N)cc2)c(=O)n1CC(=O)Nc1cccc(C)c1C`: the Potency is 5.17 µM (active).

Take `CC(C)[C@@H](NC(=O)OC(C)(C)C)C(=O)NCC1CCC(C(=O)N[C@@H](Cc2ccccc2)C(=O)O)CC1` (stereo partly drawn): the Potency result was “inactive”.

For the compound `COC(=O)[C@H](Cc1ccccc1)NC(=O)N1CC(C)OC(C)C1` (stereo partly drawn), the Potency result is “inactive”.

Consider `CCOc1ccc(N(Cc2ccccc2)C(=O)c2nc(S(C)(=O)=O)ncc2Cl)cc1`, for which the Potency was 0.58 µM (active).

As to `Cc1cccc(NC(=O)c2cc(S(=O)(=O)N3CCC4(CC3)OCCO4)ccc2F)c1`, the Potency result was “inactive”.

For the compound `CCn1ccnc1CN(C)C(=O)c1cc(COc2ccc(Cl)cc2OC)on1`, the Potency result was “inactive”.

Take `CNc1nc(Nc2ccc(C)c(Cl)c2)nc(N)c1[N+](=O)[O-]`: the Potency was 6.51 µM (active).

In the case of `CCOc1ncccc1C(=O)OCc1cn2cc(Cl)ccc2n1`, the Potency entry is “inactive”.

Turning to `c1ccc2c(c1)C(=NC1CCCCC1)NC2=NC1CCCCC1`, the Potency is 14.6 µM (active).

For `NS(=O)(=O)c1ccc(NC2=CC(c3ccc(F)cc3)N(c3ccc(S(N)(=O)=O)cc3)C2=O)cc1` (stereo not drawn), the Potency result was “inactive”.

Turning to `COc1ccc(C2C(=O)N(C3CCCCC3)CC(=O)N2Cc2ccccc2Cl)cc1OC` (stereo not drawn), the Potency entry is “inactive”.

As to `O=C(O)C(c1ccccc1)N1C(=O)/C(=C\c2ccc(-c3cccc(Cl)c3)o2)SC1=S` (stereo not drawn), the Potency entry is “inactive”.

`CCCCN1CC(c2nc3ccccc3n2CCCCOc2ccc(C)cc2C)CC1=O` (stereo not drawn): the Potency was 5.8 µM (active).

Turning to `O=C(O)c1ccccc1-c1ccccc1C(=O)Nc1ccccc1Br`, the Potency result is “inactive”.

Regarding `C/C(COc1ccccc1)=N\NC(=O)c1nnn(-c2nonc2N)c1-c1ccc(C)cc1`, the Potency result is “inactive”.

Take `Cc1ccc(NNC(=O)C2CCC2)cc1C`: the Potency result is “inactive”.

Turning to `O=C(COC(=O)c1ccc(F)cc1F)Nc1ncccn1`, the Potency result is “inactive”.

Regarding `CCN1CCN(CC(=O)Nc2sc3c(c2C#N)CCC3)CC1`, the Potency entry is “inactive”.

`Cc1n[nH]c(=O)c2c1nnn2Cc1ccc(F)cc1`: the Potency entry is “inactive”.

Consider `CCOC(=O)c1cc2c(ccn2C)n1CC(=O)N1CCC(C)CC1`, for which the Potency entry is “inactive”.

With `C=CCN1C=C(C(=O)c2ccccc2)C(=O)CC1`, the Potency entry was “inactive”.

With `O=C(O)CCn1cc(/C=C/C(=O)c2ccc(Cl)cc2)c(-c2cccc(Br)c2)n1`, the Potency is 23.1 µM (active).

As to `O=C(O)Cc1csc(NC(=O)CSc2nnnn2-c2ccc(O)cc2)n1`, the Potency entry was “inactive”.

As for `CCCC1(C(=O)OC)NC(c2ccco2)C2C(=O)N(C)C(=O)C21` (stereo not drawn), the Potency entry was “inactive”.

Take `NC(=O)C1CCN(C(=O)CC2C(=O)NCCN2Cc2cccc(Oc3ccccc3)c2)CC1` (stereo not drawn): the Potency entry was “inactive”.
